According to PubChem BioAssay:
Values joined by “and” are separate entries in the source; they are usually repeats but may differ in a detail not shown here. Equal values may be shown once. For some of these results: Potency and affinity values are given separately. Active and inactive are the calls of the source.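 Rule for the calls, unless noted: active = thallium flux through the channel raised or lowered by more than 3 SD from vehicle-only wells, actives on both sides; inactive = the rest.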

Tests used:
[1] = hESC survival regulators, cell-based (AID 493140; call rule not given here;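 note: cells exposed to compounds for four days before counting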); conditions: human embryonic stem cell survival screen; stronger effect = higher value
[2] = Cy5 fluorescence interference with SSB-bound oligo, artefact control for HCV NS3 helicase inhibitor project, biochemical, NIH Clinical Collection, E. coli SSB (AID 743268; call rule not given here)
[3] = modulation of C. elegans fzo-1 (AID 1259413; call rule not given here;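 note: fzo-1 mutant C. elegans worms in liquid wells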); conditions: C. elegans fzo-1 modulator screen, mean read-out; stronger effect = higher value
[4] = viability rescue of complex I mutant cybrids, primary screen, cell-based, galactose medium, ATP luminescence (AID 1645843;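 active = z-score of at least 1.8 in each of two replicates, scored against plate mean and spread of sample wells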;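 note: positive z means more ATP and so rescue of galactose-driven cybrid death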); conditions: complex I mutant cybrid cells, 72 h, stronger effect = higher value
F380Y/beta1 = assay: modulators of BK channel variants, profiling panel, selectivity assay, cell-based, U2OS BacMam, thallium flux, beta subunits (AID 1259406); conditions: at 30 µM;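 note: initial slope of Thallos dye fluorescence rise after thallium is added; log ratio against the mean of 0.3% DMSO vehicle wells on the same plate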
F380Y/beta4 = assay: as above; conditions: at 30 µM
R275C = assay: as above; conditions: at 30 µM
R275C/beta1 = assay: as above; conditions: at 30 µM
R275C/beta2Delta = assay: as above; conditions: at 30 µM
R275C/beta4 = assay: as above; conditions: at 30 µM
R275C/Slo1WT/beta2 = assay: as above; conditions: at 30 µM
[5] = liver-stage malaria parasite growth inhibition, primary screen, cell-based, HepG2, luciferase luminescence, HepG2 viability (AID 624349; in the data active = parasite load remaining mostly below about 12%, no sharp cut-off; inactive = mostly above about 10%;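 note: 100% = mean of DMSO negative control wells on the same plate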); conditions: P. berghei liver stage in HepG2, luciferase luminescence, concentration not given here; parasite load remaining: stronger effect = lower value; viability: measured here: HepG2 viability without parasites
[6] = polyglutamine-triggered caspase-3 activation inhibitors, cell-based (AID 1583); conditions: polyglutamine-induced caspase-3 activation, cell assay; stronger effect = higher value;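 tested at 10 µM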
[7] = suppressors of polyQ aggregation in yeast, 75Q-TubU reporter (AID 1593); conditions: Yeast 75Q polyglutamine aggregation reporter
[8] = rescue of polyQ-huntingtin neuronal dysfunction in worms, whole organism, C. elegans mechanosensory neurons, N-terminal huntingtin (AID 1599); conditions: touch response, stronger effect = higher value
[9] = inhibitors of mitochondrial cytochrome c release, biochemical, purified mitochondria (AID 1603); conditions: stronger effect = lower value;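 note: mouse liver mitochondria challenged with calcium chloride; signal normalized to the plate average as 100%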
[10] = inhibitors of polyQ protein aggregation (AID 1604); conditions: polyglutamine-induced protein aggregation inhibition assay; stronger effect = higher value; tested at 2.5 µM
[11] = enhancers of glutamate uptake in motor neurons, MN-1 cell line (AID 1612); conditions: MN-1 motor neuron cells, stronger effect = higher value;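 note: tested at 1 µM final; 0% = mean of DMSO vehicle wells on each plate; positive means more glutamate uptake than control and negative means less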
[12] = suppressors of polyglutamine aggregation in yeast, 75Q-TubH (AID 1616); conditions: S. cerevisiae 75Q-TubH polyglutamine aggregation suppression; stronger effect = higher value
[13] = tested on: Hepatitis C virus NS3 helicase; assay: HCV NS3 helicase inhibitors, primary screen, biochemical, fluorescence polarization, LOPAC1280 library (AID 687035; in the data active = inhibition above about 37%); conditions: Purified HCV NS3 helicase, Cy5-dT15 ssDNA binding fluorescence polarization; stronger effect = higher value; concentration not given here

C[C@H]1C[C@@H]2[C@H]([C@@H](O)C[C@@]3(C)[C@H]2CC[C@]3(O)C(=O)CO)[C@@]2(C)C=CC(=O)C=C12
inactive: survival [1] 11.9 | fluorescence ratio [2] 1.07 | mean signal [3] 290 | z-score [4] -0.075 and 0.335 | log fold change Tl+ flux (F380Y/beta1) 0.0255 | log fold change Tl+ flux (F380Y/beta4) -0.0167 | log fold change Tl+ flux (R275C) -0.0399 | log fold change Tl+ flux (R275C/beta1) -0.0807 | log fold change Tl+ flux (R275C/beta2Delta) 0.0437 | log fold change Tl+ flux (R275C/beta4) -0.00754 | log fold change Tl+ flux (R275C/Slo1WT/beta2) 0.0152

CC(C)C1CCC(C(=O)N[C@H](Cc2ccccc2)C(=O)O)CC1 (some centres not stated)
68.8% and 167%: viability [5]
active: log fold change Tl+ flux (R275C/beta4) 0.0835
inactive: parasite load remaining [5] 83.5% and 55.1% | fluorescence ratio [2] 1.01 | mean signal [3] 221 | z-score [4] -0.11 | log fold change Tl+ flux (F380Y/beta1) 0.0965 | log fold change Tl+ flux (F380Y/beta4) 0.075 | log fold change Tl+ flux (R275C) -0.00833 | log fold change Tl+ flux (R275C/beta1) 0.0383 | log fold change Tl+ flux (R275C/beta2Delta) 0.0438 | log fold change Tl+ flux (R275C/Slo1WT/beta2) 0.0201

CCCN(CCC)S(=O)(=O)c1ccc(C(=O)O)cc1
9.13: rescue above control [8]
52.4%: inhibition of aggregation [10]
inactive: survival [1] 6.25 | fluorescence ratio [2] 1.02 | mean signal [3] 252 | z-score [4] 0.145 | log fold change Tl+ flux (F380Y/beta1) -0.02 | log fold change Tl+ flux (F380Y/beta4) -0.0299 | log fold change Tl+ flux (R275C) -0.00526 | log fold change Tl+ flux (R275C/beta1) -0.0021 | log fold change Tl+ flux (R275C/beta2Delta) -0.000317 | log fold change Tl+ flux (R275C/beta4) -0.0261 | log fold change Tl+ flux (R275C/Slo1WT/beta2) 0.0366
2.2%: inhibition [6]
-14.7%: glutamate uptake change [11]
1.07: cytochrome c release ratio [9]
0.579: aggregation suppression score [12]
0.68: score [7]

CC(=O)[C@H]1CC[C@H]2[C@@H]3C[C@H](C)C4=CC(=O)CC[C@]4(C)[C@H]3[C@@H](O)C[C@]12C
inactive: survival [1] 6.42 | parasite load remaining [5] 57.6% and 67.9% | fluorescence ratio [2] 0.93 | mean signal [3] 277 | z-score [4] -0.825 | log fold change Tl+ flux (F380Y/beta1) -0.00433 | log fold change Tl+ flux (F380Y/beta4) -0.0204 | log fold change Tl+ flux (R275C) -0.0356 | log fold change Tl+ flux (R275C/beta1) 0.0813 | log fold change Tl+ flux (R275C/beta2Delta) 0.0373 | log fold change Tl+ flux (R275C/beta4) -0.0699 | log fold change Tl+ flux (R275C/Slo1WT/beta2) -0.105
84.9% and 91.5%: viability [5]

CCCSc1ccc2nc(NC(=O)OC)[nH]c2c1
0.174: aggregation suppression score [12]
0.88: cytochrome c release ratio [9]
0.16: score [7]
21.4%: glutamate uptake change [11]
11.8%: inhibition of aggregation [10]
-16.6: rescue above control [8]
25.8%: inhibition [6]
inactive: survival [1] 0.917 | fluorescence ratio [2] 1.01 | mean signal [3] 254 | z-score [4] 0.56 and -0.955 | log fold change Tl+ flux (F380Y/beta1) -0.0515 | log fold change Tl+ flux (F380Y/beta4) -0.0654 | log fold change Tl+ flux (R275C) 0.0372 | log fold change Tl+ flux (R275C/beta1) 0.0301 | log fold change Tl+ flux (R275C/beta2Delta) 0.0234 | log fold change Tl+ flux (R275C/beta4) -0.0656 | log fold change Tl+ flux (R275C/Slo1WT/beta2) -0.017

Cn1c(=O)c2[nH]cnc2n(C)c1=O
inactive: survival [1] 4.08 and 2.17 | inhibition [13] -2% | mean signal [3] 256 | z-score [4] 0.425 and 0.475 and 0.2 | log fold change Tl+ flux (F380Y/beta1) 0.00494 | log fold change Tl+ flux (F380Y/beta4) -0.00644 | log fold change Tl+ flux (R275C) 0.000907 | log fold change Tl+ flux (R275C/beta1) 0.0503 | log fold change Tl+ flux (R275C/beta2Delta) -0.00245 | log fold change Tl+ flux (R275C/beta4) 0.0294 | log fold change Tl+ flux (R275C/Slo1WT/beta2) 0.0554
1.11: score [7]
68.2%: inhibition of aggregation [10]
1.91: rescue above control [8]
9.69%: inhibition [6]
-19.2%: glutamate uptake change [11]
0.95: cytochrome c release ratio [9]
0.779: aggregation suppression score [12]

CC[C@H](C)C(=O)O[C@H]1C[C@H](O)C=C2C=C[C@H](C)[C@H](CC[C@@H](O)C[C@@H](O)CC(=O)O)[C@H]21
77.5%: viability [5]
inactive: parasite load remaining [5] 98.4% | fluorescence ratio [2] 1.01 | mean signal [3] 245 | z-score [4] 0.175 | log fold change Tl+ flux (F380Y/beta1) -0.03 | log fold change Tl+ flux (F380Y/beta4) 0.0119 | log fold change Tl+ flux (R275C) -0.0381 | log fold change Tl+ flux (R275C/beta1) -0.014 | log fold change Tl+ flux (R275C/beta2Delta) 0.0137 | log fold change Tl+ flux (R275C/beta4) -0.0312 | log fold change Tl+ flux (R275C/Slo1WT/beta2) -0.0454

CCS(=O)(=O)CCn1c([N+](=O)[O-])cnc1C
inactive: survival [1] 3.33 | fluorescence ratio [2] 0.97 | mean signal [3] 232 | z-score [4] 0.655 and 0.575 | log fold change Tl+ flux (F380Y/beta1) 0.0365 | log fold change Tl+ flux (F380Y/beta4) -0.041 | log fold change Tl+ flux (R275C) 0.0103 | log fold change Tl+ flux (R275C/beta1) -0.0101 | log fold change Tl+ flux (R275C/beta2Delta) -0.0183 | log fold change Tl+ flux (R275C/beta4) -0.0453 | log fold change Tl+ flux (R275C/Slo1WT/beta2) -0.0158

C[C@@H]1O[C@@H](OC[C@H]2O[C@@H](Oc3c(-c4ccc(O)c(O)c4)oc4cc(O)cc(O)c4c3=O)[C@H](O)[C@@H](O)[C@@H]2O)[C@H](O)[C@H](O)[C@H]1O
48.6%: inhibition of aggregation [10]
inactive: parasite load remaining [5] 117% | fluorescence ratio [2] 0.95 | mean signal [3] 242 | log fold change Tl+ flux (F380Y/beta1) 0.04 | log fold change Tl+ flux (F380Y/beta4) -0.0248 | log fold change Tl+ flux (R275C) 0.0426 | log fold change Tl+ flux (R275C/beta1) -0.0081 | log fold change Tl+ flux (R275C/beta2Delta) 0.00535 | log fold change Tl+ flux (R275C/beta4) -0.00112 | log fold change Tl+ flux (R275C/Slo1WT/beta2) 0.0255
84.5%: viability [5]
1.12: score [7]
13.8: rescue above control [8]
0.985: aggregation suppression score [12]
3.3%: inhibition [6]
32.8%: glutamate uptake change [11]
1.08: cytochrome c release ratio [9]

C[C@H](CCC(=O)O)[C@H]1CC[C@H]2[C@@H]3C(=O)C[C@@H]4CC(=O)CC[C@]4(C)[C@H]3CC(=O)[C@]12C
inactive: parasite load remaining [5] 41.4% and 59.6% | fluorescence ratio [2] 0.97 | mean signal [3] 247 | log fold change Tl+ flux (F380Y/beta1) -0.0273 | log fold change Tl+ flux (F380Y/beta4) -0.0104 | log fold change Tl+ flux (R275C) -0.000869 | log fold change Tl+ flux (R275C/beta1) -0.0193 | log fold change Tl+ flux (R275C/beta2Delta) -0.00319 | log fold change Tl+ flux (R275C/beta4) 0.0134 | log fold change Tl+ flux (R275C/Slo1WT/beta2) -0.0176
47.4% and 73.1%: viability [5]
